# The panel holds about 79,000 compounds, 15% with a hit somewhere; the sample as a whole holds those more often. Values without a mark were called inactive. Active and inactive are the calls of the source. Cut-off read from the data, not from the text of the source: active = growth inhibition above about 70%; inactive = the rest.
# Experiment: NCI Yeast Anticancer Drug Screen. Data for the bub3 strain (AID 167)
# Conditions: S. cerevisiae bub3 mutant strain, stronger effect = higher value
# Procedure: Growth inhibition of yeast strains with defined genetic alterations is measured as a screen for potential anti-cancer activity. Selected strains with alterations in DNA damage repair or cell cycle control were exposed to compounds and growth inhibition was measured relative to vehicle treated controls. The strain used in this assay is bub3
# [1] = at 5.0 µM (retest, dose inferred, filed as 0.5)
# [2] = at 50.0 µM (retest, dose inferred, filed as 5.0)
SMILES,growth inhibition [1],growth inhibition [2],growth inhibition (at 50.0 µM)
O=C1Oc2ccccc2C1c1ccccc1 (configuration not stated),-1%,95% (active),34.5%
Cc1c(C)c2cc3c(=O)ccoc3c(C)c2oc1=O,-1%,52%,30.4%
OCCOCCO[P+]1(OCCOCCO)n2c3ccc2C(c2ccccc2)=C2C=CC(=N2)C(c2ccccc2)=c2ccc(n21)=C(c1ccccc1)C1=NC(=C3c2ccccc2)C=C1,100% (active),99% (active),89% (active)
COc1ccc(-c2cscc2N)cc1,-19%,91% (active),92.2% (active)
c1ccc(NCCSc2nc3ccccc3s2)cc1,24%,70% (active),81.6% (active)
COc1cc2oc(-c3ccc(O)cc3O)c(CC=C(C)C)c(=O)c2c(O)c1/C=C/C(C)C,11%,97% (active),88.8% (active)
COC(OC)(c1ccccc1)C(I)I,100% (active),100% (active),99.3% (active)
N=C(N)c1ccc(Nc2ccc(-c3cc4ccc(C(=N)N)cc4[nH]3)cc2)cc1,99% (active),98% (active),99% (active)
CCCCCCCNCCCCCC,75% (active),97% (active),67.1%
CSC(=S)N/N=C(\C)c1nccnc1C,21%,98% (active),99% (active)
CCC(=O)Sc1ccccc1C(=O)Nc1ccc(Cl)cc1,22%,74% (active),56.4%
N#C/C=C(\c1ccccc1)c1c[nH]c2ccccc12,-63%,97% (active),97% (active)
O=C(c1cccc(Cl)c1)c1ccc2ccccc2c1C(=O)O,-6%,1%,-1.5%
C[C-](O)O.O/C(=C\[C-](O)c1ccccc1)c1ccccc1.O/C(=C\[C-](O)c1ccccc1)c1ccccc1.[Nd+3] (configuration not stated),20%,20%,90.2% (active)
